# Experimental data as given in PubChem BioAssay.
# Values joined by “and” are separate entries in the source; they are usually repeats but may differ in a detail not shown here. Equal values may be shown once. Results filed as inconclusive are left out. Some structures have more than one record in an assay (separate samples or runs), and their calls can disagree. Active and inactive are the calls of the source.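 The calls were made as follows, unless noted: active = normalized viability below 100% at a tested concentration; inactive = the rest.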
# Experiments:
# [1] = viability loss in pontine glioma line – cell-based, SU-DIPG-XVII, MIPE5.0, CellTiter-Glo, qHTS, dose response (AID 1347060; cut-off not given, nearly all actives have AC50 up to about 26 µM;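 as to AC50: cells exposed to compound for 48 hours before viability readout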); conditions: CellTiter-Glo ATP luminescence
# [2] = viability loss in pontine glioma line – cell-based, JHH-DIPG-1, MIPE4.0, CellTiter-Glo, qHTS, dose response (AID 1347062; cut-off not given, nearly all actives have AC50 up to about 27 µM;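 as to AC50: cells exposed to compound for two days before readout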); conditions: JHH-DIPG-1 viability, CellTiter-Glo ATP luminescence
# [3] = viability loss in pontine glioma line – cell-based, SU-DIPG-IV, MIPE4.0, CellTiter-Glo, qHTS, dose response (AID 1347063; cut-off not given, nearly all actives have AC50 up to about 30 µM;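 also: compound exposure lasted 48 hours before the viability readout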); conditions: CellTiter-Glo ATP luminescence
# [4] = viability loss in pontine glioma line – cell-based, SU-DIPG-XIII, MIPE5.0, CellTiter-Glo, qHTS, dose response (AID 1347064; cut-off not given, nearly all actives have AC50 up to about 23 µM;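 as to AC50: cells exposed to compound for 48 hours before the viability read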); conditions: CellTiter-Glo ATP luminescence
# [5] = viability loss in pontine glioma line – cell-based, SU-DIPG-XXV, MIPE5.0, CellTiter-Glo, qHTS, dose response (AID 1347065; cut-off not given, nearly all actives have AC50 up to about 26 µM;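 also: cells exposed to compound for 48 hours before ATP readout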); conditions: CellTiter-Glo ATP luminescence
# [6] = growth inhibition of DIPG cells – cell-based, MIPE4.0 library, CellTiter-Glo luminescence, qHTS (AID 1347066; cut-off not given, nearly all actives have AC50 up to about 30 µM;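 also: cells exposed to compound for 48 hours before readout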); conditions: SU-DIPG-VI viability, CellTiter-Glo ATP luminescence
# [7] = JHH-DIPG-1 glioma cell viability, MIPE5.0 library, CellTiter-Glo luminescence, qHTS (AID 1347067; cut-off not given, nearly all actives have AC50 up to about 26 µM;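 also: cells exposed to compound for 48 hours before readout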); conditions: JHH-DIPG-1 glioma viability, CellTiter-Glo ATP luminescence
# [8] = growth inhibition of DIPG cells – cell-based, MIPE5.0 library, qHTS (AID 1347068; cut-off not given, nearly all actives have IC50 up to about 30 µM;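 as to IC50: cells exposed to compound for 48 hours before viability readout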); conditions: SU-DIPG-XXV viability
# [9] = viability loss with induced miR-34 in A549 – imaging, A549 dox-inducible miR-34, nuclei and caspase counts, primary screen (AID 1347080;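 active = compounds whose cell count with miR-34 switched on is under 0.7 times the count with it off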); conditions: A549 miR-34 inducible, Hoechst nuclei count, 48 h
# [10] = MELAS cybrid and Rieske KO viability enhancers – cell-based, MELAS cybrids, Rieske KO mouse fibroblasts, CellTiter-Glo, primary screen (AID 1508586;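 active = mean z-score across replicates of 1.96 or higher in either the MELAS or the Rieske mutant cell line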;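 also: z relative to plate mean and SD of compound and empty wells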); conditions: low glucose
# [11] = compounds altering HSF1 focus formation in cells – imaging, Selleck Cancer Library (AID 1347162; in the data active = plate-normalised HSF1 focus index below about 0.46); conditions: human cells, HSF1 nuclear foci imaging, at 10 µM; SSMD: measured here: HSF1 foci SSMD mean; cell count: measured here: cell number; plate-normalised HSF1 focus index: stronger effect = lower value
# [12] = drug combination growth inhibition, ovarian cancer – cell-based, oncology-focused library, rucaparib conditional, profiling panel (AID 1508598); conditions: patient-derived ovarian cancer cells, CellTiter-Glo viability, 144 h, stronger effect = lower value
# [13] = stronger effect = lower value, cell number ratio, induced over uninduced
# [14] = measured here: relative caspase fold change +Dox/-Dox
# [15] = measured here: total cells with miR-34 induction, stronger effect = lower value
# [16] = measured here: total cells without miR-34 induction
# [17] = MELAS cybrid survival, CellTiter-Glo 48 h, stronger effect = higher value
# [18] = Rieske KO mouse fibroblast survival, CellTiter-Glo 72 h
# [19] = at 0.000305 µM, OCI-C5x cells, with rucaparib 10 µM, 100% = cells with rucaparib alone
# [20] = at 0.000305 µM, OCI-C5x cells, without rucaparib
# [21] = at 0.000305 µM, OCI-P5x cells, with rucaparib 20 µM, 100% = cells with rucaparib alone
# [22] = at 0.000305 µM, OCI-P5x cells, without rucaparib
# [23] = at 0.00122 µM, OCI-C5x cells, with rucaparib 10 µM, 100% = cells with rucaparib alone
# [24] = at 0.00122 µM, OCI-C5x cells, without rucaparib
# [25] = at 0.00122 µM, OCI-P5x cells, with rucaparib 20 µM, 100% = cells with rucaparib alone
# [26] = at 0.00122 µM, OCI-P5x cells, without rucaparib
# [27] = at 0.00488 µM, OCI-C5x cells, with rucaparib 10 µM, 100% = cells with rucaparib alone
# [28] = at 0.00488 µM, OCI-C5x cells, without rucaparib
# [29] = at 0.00488 µM, OCI-P5x cells, with rucaparib 20 µM, 100% = cells with rucaparib alone
# [30] = at 0.00488 µM, OCI-P5x cells, without rucaparib
# [31] = at 0.0195 µM, OCI-C5x cells, with rucaparib 10 µM, 100% = cells with rucaparib alone
# [32] = at 0.0195 µM, OCI-C5x cells, without rucaparib
# [33] = at 0.0195 µM, OCI-P5x cells, with rucaparib 20 µM, 100% = cells with rucaparib alone
# [34] = at 0.0195 µM, OCI-P5x cells, without rucaparib
# [35] = at 0.0781 µM, OCI-C5x cells, with rucaparib 10 µM, 100% = cells with rucaparib alone
# [36] = at 0.0781 µM, OCI-C5x cells, without rucaparib
# [37] = at 0.0781 µM, OCI-P5x cells, with rucaparib 20 µM, 100% = cells with rucaparib alone
# [38] = at 0.0781 µM, OCI-P5x cells, without rucaparib
# [39] = at 0.313 µM, OCI-C5x cells, with rucaparib 10 µM, 100% = cells with rucaparib alone
# [40] = at 0.313 µM, OCI-C5x cells, without rucaparib
# [41] = at 0.313 µM, OCI-P5x cells, with rucaparib 20 µM, 100% = cells with rucaparib alone
# [42] = at 0.313 µM, OCI-P5x cells, without rucaparib
# [43] = at 1.25 µM, OCI-C5x cells, with rucaparib 10 µM, 100% = cells with rucaparib alone
# [44] = at 1.25 µM, OCI-C5x cells, without rucaparib
# [45] = at 1.25 µM, OCI-P5x cells, with rucaparib 20 µM, 100% = cells with rucaparib alone
# [46] = at 1.25 µM, OCI-P5x cells, without rucaparib
# [47] = at 5 µM, OCI-C5x cells, with rucaparib 10 µM, 100% = cells with rucaparib alone
# [48] = at 5 µM, OCI-C5x cells, without rucaparib
# [49] = at 5 µM, OCI-P5x cells, with rucaparib 20 µM, 100% = cells with rucaparib alone
# [50] = at 5 µM, OCI-P5x cells, without rucaparib
smiles,measurement,setting,value
C=CC(=O)Nc1cc2c(Nc3ccc(F)c(Cl)c3)ncnc2cc1C#CC(C)(C)N1CCN(C)CC1,AC50,[1],2.95 µM (active)
same,AC50,[2],5.26 µM (active)
same,AC50,[3],1.87 µM (active)
same,AC50,[4],4.68 µM (active)
same,AC50,[5],5.9 µM (active)
same,AC50,[6],5.9 µM (active)
same,AC50,[7],4.17 µM (active)
same,IC50,[8],7.42 µM (active)
CNC(=O)c1nn(C)c2c1C(C)(C)Cc1cnc(Nc3ccc(N4CCN(C)CC4)cc3)nc1-2,AC50,[1],5.9 µM (active)
same,AC50,[2],2.35 µM (active)
same,AC50,[3],14.8 µM (active)
same,AC50,[4],6.61 µM (active)
same,AC50,[5],2.35 µM (active)
same,AC50,[7],8.33 µM (active)
same,IC50,[8],9.34 µM (active)
same,fold change,[9]; [13],1.12 (inactive)
same,fold change,[9]; [14],0.794
same,cell count,[9]; [15],1220
same,cell count,[9]; [16],1090
same,z-score,[10]; [17],4.48 (active)
same,z-score,[10]; [18],-3.65
c1ccc2c(CCNc3ccc(Nc4ccncc4)cc3)c[nH]c2c1,AC50,[1],18.6 µM (active)
same,AC50,[2],18.7 µM (active)
same,AC50,[3],18.7 µM (active)
same,AC50,[4],20.9 µM (active)
same,AC50,[5],26.3 µM (active)
same,AC50,[7],23.5 µM (active)
same,IC50,[8],5.9 µM (active)
same,fold change,[9]; [13],1.02 (inactive)
same,fold change,[9]; [14],1.37
same,cell count,[9]; [15],2540
same,cell count,[9]; [16],2490
same,SSMD,[11],-0.197
same,cell count,[11],6510
same,plate-normalised HSF1 focus index,[11],0.99 (inactive)
same,z-score,[10]; [17],-0.455 (inactive)
same,z-score,[10]; [18],-0.307
same,viability,[12]; [19],116% (inactive)
same,viability,[12]; [20],111% (inactive)
same,viability,[12]; [21],114% (inactive)
same,viability,[12]; [22],116% (inactive)
same,viability,[12]; [23],116% (inactive)
same,viability,[12]; [24],111% (inactive)
same,viability,[12]; [25],117% (inactive)
same,viability,[12]; [26],121% (inactive)
same,viability,[12]; [27],116% (inactive)
same,viability,[12]; [28],99.7% (active)
same,viability,[12]; [29],112% (inactive)
same,viability,[12]; [30],119% (inactive)
same,viability,[12]; [31],111% (inactive)
same,viability,[12]; [32],105% (inactive)
same,viability,[12]; [33],111% (inactive)
same,viability,[12]; [34],122% (inactive)
same,viability,[12]; [35],104% (inactive)
same,viability,[12]; [36],111% (inactive)
same,viability,[12]; [37],112% (inactive)
same,viability,[12]; [38],122% (inactive)
same,viability,[12]; [39],110% (inactive)
same,viability,[12]; [40],101% (inactive)
same,viability,[12]; [41],99.7% (active)
same,viability,[12]; [42],110% (inactive)
same,viability,[12]; [43],107% (inactive)
same,viability,[12]; [44],107% (inactive)
same,viability,[12]; [45],94.3% (active)
same,viability,[12]; [46],104% (inactive)
same,viability,[12]; [47],25.5% (active)
same,viability,[12]; [48],106% (inactive)
same,viability,[12]; [49],78.5% (active)
same,viability,[12]; [50],99% (active)
CCCCC(C)(C)[C@H](O)/C=C/[C@H]1[C@H](O)CC(=O)[C@@H]1C/C=C\CCCC(=O)O,AC50,[1],13.2 µM (active)
same,outcome,[2],inactive
same,outcome,[3],inactive
same,AC50,[4],14.8 µM (active)
same,AC50,[5],14.8 µM (active)
same,AC50,[6],18.7 µM (active)
same,AC50,[7],14.8 µM (active)
same,outcome,[8],inactive
same,fold change,[9]; [13],1.01 (inactive) and 0.939 (inactive)
same,fold change,[9]; [14],1.62 and 1.28
same,cell count,[9]; [15],6230 and 5490
same,cell count,[9]; [16],6170 and 5850
O=C(O)c1ccccc1C(=O)Nc1ccc(-c2ccccc2)cc1,outcome,[1],inactive
same,outcome,[2],inactive
same,outcome,[3],inactive
same,outcome,[4],inactive
same,outcome,[5],inactive
same,outcome,[7],inactive
same,outcome,[8],inactive
CN(c1ncccc1CNc1nc(Nc2ccc3c(c2)CC(=O)N3)ncc1C(F)(F)F)S(C)(=O)=O,AC50,[1],5.25 µM (active)
same,AC50,[2],5.9 µM (active)
same,AC50,[3],4.18 µM (active)
same,AC50,[4],8.33 µM (active)
same,AC50,[5],3.72 µM (active)
same,AC50,[7],8.33 µM (active)
same,IC50,[8],11.8 µM (active)
same,fold change,[9]; [13],0.847 (inactive) and 0.961 (inactive) and 0.946 (inactive)
same,fold change,[9]; [14],0.469 and 1.06 and 0.671
same,cell count,[9]; [15],1490 and 1380 and 1080
same,cell count,[9]; [16],1760 and 1430 and 1140
same,SSMD,[11],-7.81
same,cell count,[11],4390
same,plate-normalised HSF1 focus index,[11],0.528 (inactive)
same,z-score,[10]; [17],-0.34 (inactive) and -0.161 (inactive) and 2.09 (active)
same,z-score,[10]; [18],-0.291 and -0.23 and -5.55
same,viability,[12]; [19],100% (inactive)
same,viability,[12]; [20],125% (inactive)
same,viability,[12]; [21],105% (inactive)
same,viability,[12]; [22],110% (inactive)
same,viability,[12]; [23],110% (inactive)
same,viability,[12]; [24],111% (inactive)
same,viability,[12]; [25],110% (inactive)
same,viability,[12]; [26],110% (inactive)
same,viability,[12]; [27],106% (inactive)
same,viability,[12]; [28],130% (inactive)
same,viability,[12]; [29],99.2% (active)
same,viability,[12]; [30],108% (inactive)
same,viability,[12]; [31],115% (inactive)
same,viability,[12]; [32],122% (inactive)
same,viability,[12]; [33],106% (inactive)
same,viability,[12]; [34],106% (inactive)
same,viability,[12]; [35],111% (inactive)
same,viability,[12]; [36],122% (inactive)
same,viability,[12]; [37],92.3% (active)
same,viability,[12]; [38],101% (inactive)
same,viability,[12]; [39],110% (inactive)
same,viability,[12]; [40],119% (inactive)
same,viability,[12]; [41],90.8% (active)
same,viability,[12]; [42],93.6% (active)
same,viability,[12]; [43],110% (inactive)
same,viability,[12]; [44],110% (inactive)
same,viability,[12]; [45],76.7% (active)
same,viability,[12]; [46],73.3% (active)
same,viability,[12]; [47],13% (active)
same,viability,[12]; [48],19.1% (active)
same,viability,[12]; [49],33.5% (active)
same,viability,[12]; [50],24.3% (active)
COc1ccc(/C=C\c2cc(OC)c(OC)c(OC)c2)cc1O,AC50,[1],0.00662 µM (active)
same,AC50,[2],0.00833 µM (active)
same,outcome,[3],inactive
same,AC50,[4],0.0186 µM (active)
same,AC50,[5],0.0105 µM (active)
same,AC50,[7],0.0105 µM (active)
same,IC50,[8],0.0148 µM (active)
same,fold change,[9]; [13],1.24 (inactive)
same,fold change,[9]; [14],0.571
same,cell count,[9]; [15],1250
same,cell count,[9]; [16],1010
same,SSMD,[11],0.749
same,cell count,[11],6590
same,plate-normalised HSF1 focus index,[11],1.05 (inactive)
